This is an account of results in ChEMBL document CHEMBL3988442, “University of Dundee, Small-Polar-MMV Screening Library” (2021).

Common to all, as to set-up: scale not given: direction of the effect not stated beside the values
Assay [1] addresses Protein translocase subunit SecA (Escherichia coli (strain K12)) (UniProt P10408). Kind of assay: Assay to Identify E. coli SecA ATPase Inhibitors. The conditions noted are these: 30 µM. In kind it is functional.
The target of assay [2] is T1, Ubiquitin-activating enzyme e1, putative (Leishmania donovani (strain BPK282A1)) (UniProt E9BSI1).
T1 sequence (whole entry): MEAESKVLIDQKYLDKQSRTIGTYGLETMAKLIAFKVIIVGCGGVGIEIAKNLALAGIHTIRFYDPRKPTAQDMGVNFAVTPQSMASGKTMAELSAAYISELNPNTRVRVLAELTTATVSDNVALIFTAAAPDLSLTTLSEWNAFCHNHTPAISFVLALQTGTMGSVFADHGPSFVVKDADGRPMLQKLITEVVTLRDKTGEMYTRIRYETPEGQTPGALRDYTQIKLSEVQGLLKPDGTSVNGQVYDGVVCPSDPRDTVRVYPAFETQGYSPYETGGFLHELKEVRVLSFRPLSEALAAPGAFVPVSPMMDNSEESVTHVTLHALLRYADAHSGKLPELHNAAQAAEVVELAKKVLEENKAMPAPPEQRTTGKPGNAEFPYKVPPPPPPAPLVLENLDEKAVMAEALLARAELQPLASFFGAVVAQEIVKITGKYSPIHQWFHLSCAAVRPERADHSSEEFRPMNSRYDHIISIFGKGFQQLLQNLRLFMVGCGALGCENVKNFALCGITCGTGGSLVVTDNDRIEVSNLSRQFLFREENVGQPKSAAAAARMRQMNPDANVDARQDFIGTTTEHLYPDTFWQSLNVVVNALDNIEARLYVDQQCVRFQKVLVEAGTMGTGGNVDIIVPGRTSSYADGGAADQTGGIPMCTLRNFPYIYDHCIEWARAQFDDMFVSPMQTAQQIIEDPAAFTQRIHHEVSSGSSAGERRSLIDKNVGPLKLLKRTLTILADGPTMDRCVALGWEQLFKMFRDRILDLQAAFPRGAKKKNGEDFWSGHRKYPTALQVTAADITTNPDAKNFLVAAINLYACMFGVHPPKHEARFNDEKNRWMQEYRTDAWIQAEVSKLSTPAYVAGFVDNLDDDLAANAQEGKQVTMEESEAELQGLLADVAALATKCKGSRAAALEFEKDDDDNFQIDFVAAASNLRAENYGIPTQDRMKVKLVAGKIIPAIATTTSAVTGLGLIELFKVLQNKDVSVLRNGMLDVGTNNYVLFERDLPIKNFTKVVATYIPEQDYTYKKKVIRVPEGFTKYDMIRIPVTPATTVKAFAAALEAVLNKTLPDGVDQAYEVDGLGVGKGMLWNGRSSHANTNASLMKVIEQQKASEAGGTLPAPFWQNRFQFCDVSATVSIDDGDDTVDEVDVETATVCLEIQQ
Kind of assay: Leishmania donovani Ubiquitin Activating Enzyme (LdE1). In kind it is functional. The conditions noted are these: 30 µM.

The target of assay [3] is AMP-activated protein kinase, AMPK (Homo sapiens) (UniProt P54646+O43741+P54619+Q9UGJ0+Q9Y478+Q13131+Q9UGI9). Kind of assay: AMP-dependent Kinase enzyme assay. An in vitro enzyme assay that detects ADP turnover that is directly proportional to AMPK activity. This uses naive AMPK that is activated during the assay with MK-8722. The conditions noted are these: 30 µM. Format: functional.

The target of assay [4] is Sialic acid-binding Ig-like lectin 9 (Homo sapiens) (UniProt Q9Y336). Kind of assay: Hs-Siglec9 ALPHAscreen SOP 20170721. The conditions noted are these: 10 µM. (In general: Bead proximity is the source of the signal in Alpha formats.)
Sequence of Sialic acid-binding Ig-like lectin 9 (Homo sapiens) (Q9Y336 whole entry): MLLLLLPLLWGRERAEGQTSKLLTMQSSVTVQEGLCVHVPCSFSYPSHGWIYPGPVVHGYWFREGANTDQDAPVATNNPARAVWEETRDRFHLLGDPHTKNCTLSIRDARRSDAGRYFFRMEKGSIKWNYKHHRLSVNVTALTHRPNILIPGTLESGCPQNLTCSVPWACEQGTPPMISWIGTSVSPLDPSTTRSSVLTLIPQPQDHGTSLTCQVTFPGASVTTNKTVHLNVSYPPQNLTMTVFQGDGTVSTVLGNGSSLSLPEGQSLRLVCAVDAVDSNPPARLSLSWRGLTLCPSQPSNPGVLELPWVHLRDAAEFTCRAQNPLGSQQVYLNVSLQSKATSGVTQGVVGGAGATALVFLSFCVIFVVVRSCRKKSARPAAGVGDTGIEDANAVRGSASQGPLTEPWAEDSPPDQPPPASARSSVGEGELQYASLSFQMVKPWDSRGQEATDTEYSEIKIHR
Assay [5] concerns Trypanosoma cruzi. Put plainly: Trypanosoma cruzi phosphomannomutase and mannose-1-phosphate guanylyltransferase assay. Format: functional. The conditions noted are these: 10 µM.
Assay [6] has as its target T2, Arginase-2, mitochondrial (Homo sapiens) (UniProt P78540).
T2 sequence (whole entry): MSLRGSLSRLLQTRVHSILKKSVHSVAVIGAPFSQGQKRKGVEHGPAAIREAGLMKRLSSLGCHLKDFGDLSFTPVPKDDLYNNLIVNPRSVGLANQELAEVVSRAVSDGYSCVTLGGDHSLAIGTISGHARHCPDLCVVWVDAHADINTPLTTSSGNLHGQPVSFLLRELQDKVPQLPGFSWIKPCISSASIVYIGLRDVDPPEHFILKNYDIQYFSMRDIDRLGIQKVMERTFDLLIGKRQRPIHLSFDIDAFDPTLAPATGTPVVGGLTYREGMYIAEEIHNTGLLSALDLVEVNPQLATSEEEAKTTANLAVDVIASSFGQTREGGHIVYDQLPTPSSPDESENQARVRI
Kind of assay: in vitro enzyme assay to detect the production of urea directly proportional to the activity of Arginase II. Note: in the data most compounds retested in dose-response had high values. Format: functional.

Assay [7] has as its target T3, Proteasome subunit beta (Trypanosoma cruzi) (UniProt O96673).
T3 sequence (whole entry): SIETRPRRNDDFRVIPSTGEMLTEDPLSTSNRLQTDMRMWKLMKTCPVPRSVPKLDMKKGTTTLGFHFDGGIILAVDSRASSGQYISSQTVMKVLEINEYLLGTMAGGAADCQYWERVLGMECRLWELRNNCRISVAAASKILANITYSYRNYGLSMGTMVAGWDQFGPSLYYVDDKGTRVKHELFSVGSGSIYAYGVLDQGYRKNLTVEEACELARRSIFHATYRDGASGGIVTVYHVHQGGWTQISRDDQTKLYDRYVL
Put plainly: Trypanosoma cruzi proteasome chymotrypsin-like activity (TcProtChymo) assay. Note: in the data most compounds retested in dose-response had high values. The conditions noted are these: 9.37 µM. In kind it is functional.

For assay [8], the species on record is Homo sapiens. Put plainly: To identify inhibition of the IFN signalling (Jak-Stat) pathway via expression of an eGFP reporter gene under the control of an IFN-stimulated response element (ISRE) containing MxA promoter. The conditions noted are these: 30 µM. In kind it is functional. In general terms: Reporter assays use an easily measured gene product as a stand-in for the process of interest.

For assay [9], the target named is T4, Tyrosyl-tRNA synthetase, putative (Trypanosoma cruzi (strain CL Brener)) (UniProt Q4DSP6).
T4 sequence (whole entry): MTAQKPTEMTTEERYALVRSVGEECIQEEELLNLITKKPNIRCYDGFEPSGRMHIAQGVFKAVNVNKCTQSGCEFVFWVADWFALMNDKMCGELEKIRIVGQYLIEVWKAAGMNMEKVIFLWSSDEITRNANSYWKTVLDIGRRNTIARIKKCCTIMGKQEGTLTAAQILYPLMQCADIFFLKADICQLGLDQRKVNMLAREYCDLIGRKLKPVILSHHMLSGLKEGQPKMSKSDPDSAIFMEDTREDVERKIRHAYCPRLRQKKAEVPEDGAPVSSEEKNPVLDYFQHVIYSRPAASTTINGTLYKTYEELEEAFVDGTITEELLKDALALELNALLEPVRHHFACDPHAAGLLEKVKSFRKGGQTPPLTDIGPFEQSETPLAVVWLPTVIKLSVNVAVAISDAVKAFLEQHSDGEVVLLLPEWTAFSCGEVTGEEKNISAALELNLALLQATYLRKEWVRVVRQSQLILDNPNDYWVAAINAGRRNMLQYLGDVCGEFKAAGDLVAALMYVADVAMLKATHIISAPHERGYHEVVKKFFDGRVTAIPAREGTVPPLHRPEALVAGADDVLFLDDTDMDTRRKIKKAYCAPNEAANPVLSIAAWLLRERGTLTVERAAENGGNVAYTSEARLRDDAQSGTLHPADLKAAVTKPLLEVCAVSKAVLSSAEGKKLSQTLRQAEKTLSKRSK
Kind of assay: Trypanosoma cruzi tyrosyl tRNA synthetase (TcYRS) _High Tyrosine SOP. Note: in the data most compounds retested in dose-response had high values. The conditions noted are these: 30 µM. Format: functional.

The target in assay [10] is T4, Tyrosyl-tRNA synthetase, putative (Trypanosoma cruzi (strain CL Brener)). Kind of assay: Trypanosoma cruzi tyrosyl tRNA synthetase (TcYRS) SOP. Format: functional. The conditions noted are these: 30 µM.
The target in assay [11] is Chromo domain-containing protein 1 (Saccharomyces cerevisiae (strain ATCC 204508 / S288c) (Baker's yeast)) (UniProt P32657). Kind of assay: ScCHD-1 Enzyme Inhibition Assay. Note: in the data most compounds retested in dose-response had high values. In kind it is functional. The conditions noted are these: 30 µM.
Sequence of Chromo domain-containing protein 1 (Saccharomyces cerevisiae (strain ATCC 204508 / S288c) (Baker's yeast)) (P32657 whole entry, the tested form may be a part): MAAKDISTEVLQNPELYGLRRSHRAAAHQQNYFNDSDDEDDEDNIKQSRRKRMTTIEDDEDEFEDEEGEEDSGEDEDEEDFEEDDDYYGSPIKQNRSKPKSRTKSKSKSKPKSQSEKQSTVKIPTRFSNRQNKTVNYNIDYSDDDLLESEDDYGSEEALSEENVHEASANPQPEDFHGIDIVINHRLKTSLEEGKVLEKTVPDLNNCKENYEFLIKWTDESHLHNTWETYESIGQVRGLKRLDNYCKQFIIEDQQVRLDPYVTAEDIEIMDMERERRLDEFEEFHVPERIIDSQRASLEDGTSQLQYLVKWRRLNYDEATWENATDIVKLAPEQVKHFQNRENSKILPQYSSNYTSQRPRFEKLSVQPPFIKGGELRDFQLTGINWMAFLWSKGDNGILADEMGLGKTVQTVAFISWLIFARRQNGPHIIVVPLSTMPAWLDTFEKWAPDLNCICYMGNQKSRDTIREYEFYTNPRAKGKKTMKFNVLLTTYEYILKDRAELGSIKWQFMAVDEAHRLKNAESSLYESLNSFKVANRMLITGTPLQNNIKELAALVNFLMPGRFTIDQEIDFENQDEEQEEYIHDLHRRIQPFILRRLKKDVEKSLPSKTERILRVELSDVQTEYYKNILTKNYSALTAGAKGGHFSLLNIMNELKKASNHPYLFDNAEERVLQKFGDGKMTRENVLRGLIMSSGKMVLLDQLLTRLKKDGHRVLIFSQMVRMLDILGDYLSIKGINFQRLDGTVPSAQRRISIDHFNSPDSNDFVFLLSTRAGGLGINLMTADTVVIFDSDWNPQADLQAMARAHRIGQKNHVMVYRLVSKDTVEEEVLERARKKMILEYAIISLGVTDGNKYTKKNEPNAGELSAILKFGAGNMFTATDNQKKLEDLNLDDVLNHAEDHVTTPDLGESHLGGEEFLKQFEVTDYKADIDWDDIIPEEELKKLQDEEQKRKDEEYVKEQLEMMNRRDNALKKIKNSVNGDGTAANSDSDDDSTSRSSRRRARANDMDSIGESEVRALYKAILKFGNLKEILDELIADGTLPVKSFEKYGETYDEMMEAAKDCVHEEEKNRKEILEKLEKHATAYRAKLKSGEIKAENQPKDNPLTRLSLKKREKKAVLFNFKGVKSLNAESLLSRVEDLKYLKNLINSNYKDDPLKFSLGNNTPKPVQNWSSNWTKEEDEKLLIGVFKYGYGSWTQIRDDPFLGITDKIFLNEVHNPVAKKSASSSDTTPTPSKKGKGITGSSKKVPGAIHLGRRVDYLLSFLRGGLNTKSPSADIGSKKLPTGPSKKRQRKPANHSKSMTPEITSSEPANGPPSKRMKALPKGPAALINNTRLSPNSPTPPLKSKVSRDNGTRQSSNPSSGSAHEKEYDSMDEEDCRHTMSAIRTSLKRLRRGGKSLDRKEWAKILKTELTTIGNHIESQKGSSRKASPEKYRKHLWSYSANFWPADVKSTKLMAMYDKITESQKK
Assay [12] has as its system N/A. Kind of assay: Trypanosoma cruzi proteasome luciferase counter-screen. In kind it is functional. The conditions noted are these: 9.37 µM. (In general: A counterscreen serves to expose hits that act by an unwanted route or on another target.)

Each structure is given as a SMILES string. Where “and” joins values, the source holds several entries; their conditions need not be identical. Identical values can stand only once. For part of these data: Results with a measured potency or affinity are listed apart.

Sequence of Protein translocase subunit SecA (Escherichia coli (strain K12)) (P10408 whole entry): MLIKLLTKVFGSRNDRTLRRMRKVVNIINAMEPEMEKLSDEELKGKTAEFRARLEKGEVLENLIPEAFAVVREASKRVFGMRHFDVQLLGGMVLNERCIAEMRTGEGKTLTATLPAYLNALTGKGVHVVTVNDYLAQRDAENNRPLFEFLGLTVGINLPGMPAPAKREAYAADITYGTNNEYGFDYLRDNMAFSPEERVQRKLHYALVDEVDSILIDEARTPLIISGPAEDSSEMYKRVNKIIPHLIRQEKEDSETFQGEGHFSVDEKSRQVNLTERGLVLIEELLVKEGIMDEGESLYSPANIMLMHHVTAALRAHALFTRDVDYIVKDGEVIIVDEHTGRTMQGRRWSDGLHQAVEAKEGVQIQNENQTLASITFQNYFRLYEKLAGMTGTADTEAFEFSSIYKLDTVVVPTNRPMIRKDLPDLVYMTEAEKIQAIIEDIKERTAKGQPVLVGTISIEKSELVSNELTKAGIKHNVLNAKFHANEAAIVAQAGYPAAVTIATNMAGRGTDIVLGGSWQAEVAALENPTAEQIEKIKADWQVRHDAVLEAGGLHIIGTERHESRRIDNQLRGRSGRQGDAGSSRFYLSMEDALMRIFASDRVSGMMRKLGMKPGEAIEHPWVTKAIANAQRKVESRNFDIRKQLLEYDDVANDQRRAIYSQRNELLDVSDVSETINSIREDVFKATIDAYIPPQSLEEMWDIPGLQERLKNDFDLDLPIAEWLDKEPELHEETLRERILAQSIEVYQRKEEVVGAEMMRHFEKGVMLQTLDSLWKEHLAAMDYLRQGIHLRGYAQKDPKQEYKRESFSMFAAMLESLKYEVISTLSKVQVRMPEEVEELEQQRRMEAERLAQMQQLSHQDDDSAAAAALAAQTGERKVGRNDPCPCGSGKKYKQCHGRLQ

With `Cn1cc(CN2C[C@@H]3COC[C@]3(C(=O)NCc3ccccn3)C2)cn1`, the Percent Effect was -3.43% in [1]; 5.33% in [2]; 0.406% in assay [3]; 6.2% in [4]; 0.772% in assay [5]; -0.54% in assay [6] (30 µM). Also, the Percent Effect in [6] (33.3 µM) was -54.3%; in assay [7] it was 4.62%; in assay [8], -8.11%; in [9], 2.08%; in assay [10], 2.5%; in [11], -5.35%.
Regarding `Cc1cccc(NC(=O)c2sccc2C)n1`, the Percent Effect is -3.25% in assay [1]; 23.7% in [2]; -0.39% in assay [3]; -12.7% in [4]; 3.99% in [5]; -16.6% in assay [6] (33.3 µM). In addition, the Percent Effect in assay [7] was 91.2% and 92.2% and 77.2%; in assay [12] it was 69.5% and 70.4%; in [8], 16.1%; in [9] it was 1.06%; in [10], 13%; in assay [11], -7.3%.
Consider `Cc1cc(C(=O)N2CCc3nnc(N)cc3C2)c(C)n1-c1cccnc1`, for which the Percent Effect is -9.46% in assay [1]; -46.8% in assay [2]; -58.5% in assay [3]; 7.86% in assay [4]; 0.923% in [5]; -2.37% in assay [6] (33.3 µM). Moreover, the Percent Effect is 33.5% and 37.5% and 48.3% in [7]; 14.7% and 15.2% in assay [12]; 12.2% in assay [8]; 9.38% in [9]; 10.1% in assay [10]; -5.27% in assay [11].
With `CNC(=O)[C@@H]1C[C@H]2CN(C(=O)c3ccco3)C[C@H]2N1C`, the Percent Effect in [1] is -1.85%; in [2], 2.67%; in assay [3], -2.42%; in assay [4], 4.75%; in [5], -3.67%; in assay [6] (30 µM), -9.19%. Moreover, the Percent Effect in [6] (33.3 µM) was -21%; in [7], 3.76%; in assay [8], -3.26%; in assay [9], 4.17%; in [10], 5%; in [11] it was -5.57%.
As for `O=c1[nH]c2c(c(=O)n1C1CCCCC1)CCC2Nc1ccccc1` (stereo not given), the Percent Effect in [1] was -1.62%; in assay [2] it was -4%; in assay [3] it was -24.6%; in assay [4], -0.297%; in assay [5], 0.393%; in [6] (30 µM), -11.3%. Also, the Percent Effect in assay [6] (33.3 µM) is 1.58%; in assay [7] it was 9.8%; in [8], 11.8%; in assay [9] it was -1.06%; in assay [10] it was 0%; in assay [11] it was 0.309%.
`CN(C)CCCNC(=O)c1cc(Br)c2c(c1)OCCO2`: the Percent Effect in assay [1] is -3.75%; in assay [2], 5.33%; in assay [3] it was -4%; in [4], 10%; in assay [5], 3.6%; in [6] (30 µM) it was -0.54%. Besides, the Percent Effect in [6] (33.3 µM) was 18.2%; in assay [7] it was 6.28%; in [8] it was -10%; in [9], 4.92%; in [10], 18.5%; in [11], -7.32%.
For the compound `O=c1[nH]c2c(c(=O)n1C1CCCCC1)CCC2NCCc1ccccc1` (stereo not given), the Percent Effect in [1] was -2.86%; in assay [2], 1.33%; in [3], -8.89%; in [4] it was 6.39%; in assay [5] it was 2.75%; in assay [6] (30 µM), 1.62%. Besides, the Percent Effect in assay [6] (33.3 µM) was -3.35%; in assay [7], 2.22%; in assay [8], -14.6%; in assay [9] it was -3.17%; in assay [10], 0%; in assay [11], -3.17%.
As for `COc1cc(/C=C/c2ncc(C(=O)O)s2)cc(Cl)c1O`, the Percent Effect was 3.12% in [1]; 13.9% in assay [2]; 50.5% in assay [3]; -3.01% in [4]; 0.923% in assay [5]; 4.95% in assay [6] (33.3 µM). Moreover, the Percent Effect in assay [7] is 99.9% and 99% and 99.8%; in [12], 92.6% and 91.5%; in assay [8], -2.51%; in assay [9] it was 4.17%; in [10] it was 15.2%; in [11], -33.3%.
Regarding `CCC(C(=O)NCc1ccncc1)N(c1cccc(C)c1)S(C)(=O)=O` (stereo not given), the Percent Effect was -2.54% in assay [1]; 2.67% in assay [2]; 0.78% in [3]; 9.85% in [4]; 5.16% in assay [5]; 10.3% in assay [6] (30 µM). For the same compound, the Percent Effect in assay [6] (33.3 µM) was 9.38%; in [7], 7.32%; in [8] it was 18.8%; in assay [9], 2.73%; in [10], 13.6%; in [11] it was -7.66%.
On to `CCOc1ncccc1NC(=O)c1cc2c(s1)CCC2`, for which the Percent Effect in assay [1] was 1.48%; in [2], 9.72%; in assay [3], 8.31%; in assay [4], 7.26%; in assay [5], 2.82%; in assay [6] (33.3 µM), -6.18%. In addition, the Percent Effect in [7] was 22.1% and 36.7% and 23%; in assay [12] it was 13.8% and 15.3%; in assay [8], 9.51%; in assay [9], 4.21%; in assay [10], 10.3%; in assay [11], 63.8%.
